About 3,600 (1.2%) of roughly 300,000 compounds were called active. Cut-off read from the data, not from the text of the source: active = activation above about 30% (passing the limit was not always enough); inconclusive = no clear call, values can overlap the other calls. The sample as a whole holds a higher share of actives than the screen did.

This experiment can be described thus: Wnt/beta-catenin pathway activators, primary screen, cell-based, plate reader, single point (AID 743398).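 Note: 0% = neutral control wells and 100% = positive control wells.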 Conditions: Wnt/beta-catenin reporter cell assay, activator, at 9.35 µM, active compounds read high.
For the compound `CN(Cc1ccccc1)C(=O)CCC1CCN(C(=O)c2ccco2)CC1`, the activation is -3.66% (inactive). With `O=C(O)c1ccccc1CSc1nc2ccccc2s1`, the activation was 2.11% (inactive).

Consider `CCCn1c(CCNc2nc(-c3ccc(OC)cc3)cs2)nc2ccccc21`, for which the activation was 1.69% (inactive). As for `COCCNC(=O)C(c1ccc(C)o1)N(Cc1ccccc1)C(=O)Cn1nnc2ccccc21` (configuration not stated), the activation is 40.8% (active).

With `Cc1ccccc1N(C(=O)CNC(=O)c1cccs1)C(C(=O)NC1CCCC1)c1ccncc1` (configuration not stated), the activation was -0.349% (inactive).

For `CCOC(=O)C(=O)C1C(=O)Nc2ccccc21` (configuration not stated), the activation was 3.02% (inactive). `CCCc1cc(C(=O)Nc2ccc(C(=O)OC)cc2)cs1`: the activation was 0.573% (inactive).

On to `CC12CCC(=O)C=C1CCC1C2C(O)CC2(C)C1CCC2(O)C(O)CO` (configuration not stated), for which the activation is 3.61% (inactive). Then `CCc1nc(SCC(=O)NNC(=O)c2ccc(C)cc2)c2ccccc2n1`, with -1.15% (inactive); and `CCOC(=O)C1CCCN(C(=O)c2cc(-c3cccs3)oc2C)CC1` (configuration not stated), with -1.53% (inactive). Consider `CCc1noc(C)c1C(=O)Nc1nc2ccc(OC)cc2s1`, for which the activation was 9.85% (inactive). For `O=C(Nc1ccc(NC(=O)c2ccccc2F)cc1)c1ccccc1F`, the activation was -1.97% (inactive). For the compound `O=C(NN=Cc1ccc(N2CCOCC2)cc1)c1cc2ccccc2cc1O`, the activation was -3.76% (inactive).

As to `Oc1ccc(-n2nnnc2SCc2c(F)cccc2Cl)cc1`, the activation is -2.71% (inactive). As for `Cc1ccc(OC(=O)c2c(C)nn(-c3ccccc3)c2C)cc1`, the activation was 57.6% (active). As to `CCOC(=O)N1CCN(C(=O)C[C@@H]2C[C@@]3(C(=O)OC)CCCCC=C3N(CCC3=CCCCC3)C2=O)CC1`, the activation was -3.76% (inactive). As for `COc1cccc(NC(=O)CN(C)C(=O)CSC(=S)N2CCCC2)c1`, the activation was 0.702% (inactive). For `COc1ccccc1N=Cc1c(O)c2ccccc2oc1=O`, the activation is 59% (active).

With `O=C(Nc1nnc(C2CC2)s1)c1ccccn1`, the activation is 3.38% (inactive).

As for `Cc1ccc2nc(-c3ccc(NC(=O)c4cccnc4)cc3)oc2c1`, the activation was 4.47% (inactive). For `Cc1ccc(C(=O)Nc2nc3ccc(Cl)cc3s2)o1`, the activation was 36.2% (active). As to `COc1ccccc1N1CCN(/N=C/c2ccc(O)cc2O)CC1`, the activation was 37.4% (active).

Turning to `Cc1nn(-c2ccccc2)c(-n2cccc2)c1C(=O)O`, the activation was -0.442% (inactive).

For the compound `CN(Cc1ccccc1)C(=O)c1cccc(C(=O)N(C)Cc2ccccc2)c1`, the activation is 1.74% (inactive). For the compound `CCCCCn1nnnc1-c1nc2cc3ccccc3cc2[nH]c1=O`, the activation is -1.88% (inactive). With `NC(=O)CSc1nnc(NC(=O)c2ccc3ccccc3c2)s1`, the activation is 39.8% (active). Consider `C=CC1=CCN(S(=O)(=O)C(C)(C)C)[C@@H]1CCO`, for which the activation is -5.37% (inactive). In the case of `O=C(NCCCN1CCOCC1)c1cc(-c2ccccc2F)no1`, the activation is 3.67% (inactive). Then `C[C@H]([C@@H](O)[C@@H](O)[C@@H](C)C(C)(C)C)[C@H]1CC[C@H]2C3CC[C@H]4C[C@H](OS(=O)(=O)O)[C@@H](OS(=O)(=O)O)C[C@]4(C)[C@H]3CC[C@]12C` (some centres not stated), with -0.623% (inactive).

For the compound `COc1ccc(C(=O)Nc2ccccc2C(=O)N/N=C/c2ccc(O)c(OC)c2)cc1`, the activation is -6.14% (inactive). Take `O=C(Nc1ccc(Cl)c(C(F)(F)F)c1)C1Cc2c(-c3ccccc3Oc3ccccc3)ccnc2O1` (configuration not stated): the activation is -4.6% (inactive). Take `COc1ccc(C2Nc3ccccc3C(=O)N2Cc2ccccc2)cc1Cn1nnc2ccccc21` (configuration not stated): the activation was -5.17% (inactive). Turning to `O=[N+]([O-])c1cccc(C=NN=Cc2ccccc2O)c1`, the activation was 68% (active). Take `COC(=O)[C@]12C[C@H](CC(=O)NCCCCc3ccccc3)C(=O)N(Cc3ccc4c(c3)OCO4)C1=C[C@H](C(C)(C)C)O[C@@H]2C`: the activation is -8.78% (inactive). Then `Cc1cccc(C(=O)OCC(=O)Nc2ccc(F)cc2)c1`, with -0.891% (inactive); and `COc1ccc(Nc2nnc(C)c3ccccc23)cc1`, with 1.79% (inactive). Turning to `COc1ccc(-c2cnc3c(c2)C(=O)N([C@H](C)CO)C[C@@H](C)[C@H](CN(C)Cc2ccccc2)O3)cc1`, the activation is -0.613% (inactive). In the case of `C[C@H](NC(=O)[C@@H]1CCCN1C(=O)[C@@H]1CCCN1C(=O)c1ccccc1)c1ccccc1`, the activation was -3.41% (inactive). For `CCNc1nc(NCC)nc(N/N=C/c2ccc(O)c(OC)c2)n1`, the activation is -3.98% (inactive).

Take `O=C(Oc1ccc(-c2nc(-c3ccccn3)no2)cc1)c1ccccc1`: the activation is 1.55% (inactive).

As for `c1c2c(cc3sc(N4CCCCC4)nc13)OCCO2`, the activation is 1.11% (inactive). With `COC(=O)c1ccc2nc(-c3ccc(OC)c(OC)c3)c(Cc3ccccc3)n2c1`, the activation was -2.38% (inactive). `O=C(O)CSCc1nc2ccccc2s1`: the activation was 39.2% (active). Turning to `COC(=O)C1=C(C)N(Cc2cccc(C(F)(F)F)c2)C(=NCc2cccc(C(F)(F)F)c2)NC1c1ccccc1C(F)(F)F` (configuration not stated), the activation is -4.8% (inactive). On to `Cc1cc(Br)cn2c(Cc3ccccc3C(F)(F)F)c(-c3ccc(C#N)cc3)nc12`, for which the activation was -2.44% (inactive).

In the case of `COc1cccc(-c2cc(CNC(=O)[C@@H](Cc3ccccc3)NC(=O)[C@H]3O[C@@H](n4cnc(C(N)=O)n4)[C@H](O)[C@@H]3O)no2)c1`, the activation was -3.63% (inactive).

For the compound `COc1ccc(C2=Nc3ccccc3NC(=O)C2N(C(=O)c2cc3ccccc3[nH]2)c2ccccc2)cc1` (configuration not stated), the activation is 23.9% (inactive). As for `NS(=O)(=O)c1cccc(NC(=O)CN2CCCc3ccccc32)c1`, the activation was -1.12% (inactive). Regarding `COc1ccc(N2C(=O)c3ccccc3NC2c2ccc(OC)c(CN3CCOCC3)c2)cc1` (configuration not stated), the activation is 7.45% (inactive). Regarding `CN(Cc1ccccc1)C(=O)CSc1nc2ccccc2[nH]1`, the activation was 12.8% (inactive). Then `O=C(Nc1ncccc1O)c1ccc(C(=O)c2ccccc2)cc1`, with 21.2% (inactive); and `Cc1nonc1NC(=O)CSc1nc2ccccc2cc1C#N`, with 24.4% (inactive).

With `CCN(CC)CCOc1ccc2c(c1)C(=NNC(=O)c1ccccn1)c1cc(OCCN(CC)CC)ccc1-2`, the activation was 54.2% (active).

On to `CC1C(C)N(C(=O)CCl)c2ccccc2N1C(=O)CCl` (configuration not stated), for which the activation is -5.8% (inactive). In the case of `Cc1ccc(-c2cn(S(=O)(=O)c3cccc([N+](=O)[O-])c3)nc2N)cc1`, the activation is -0.55% (inactive). Turning to `O=C(CN1CCN(S(=O)(=O)/C=C/c2ccccc2)CC1)Nc1ccc(N2CCOCC2)cc1`, the activation was -0.917% (inactive). As to `CS(=O)(=O)N1CCc2nc(-c3ccccc3)sc2C1`, the activation was 35.7% (active). `NC(=O)c1ncn([C@@H]2O[C@H](C(=O)O)[C@@H](O)[C@H]2O)n1`: the activation was 3.51% (inactive).

In the case of `Cc1sc2ncnc(N3CCC(C(=O)Nc4nc5ccc(Cl)cc5s4)CC3)c2c1C`, the activation is 38.3% (active). For `CC(C)CC1C(=O)N(Cc2cn(CC3CCCCC3)nn2)CCS(=O)(=O)N1Cc1ccc(-c2ccc(Cl)cc2)cc1` (configuration not stated), the activation was -6.32% (inactive).

In the case of `C[C@@H]1CN([C@@H](C)CO)C(=O)CCCn2nncc2CO[C@@H]1CN(C)S(=O)(=O)c1ccc(-c2ccccc2)cc1`, the activation was -3.45% (inactive). Then `CCCC(=O)N1c2ccc(-c3csc(N)n3)cc2CC1C` (configuration not stated), with 56.5% (active); and `CCCCCCNC(=O)O[C@H]1CN(C(=O)OC(C)C)N(C(=O)OC(C)C)[C@@H]2CN(S(=O)(=O)c3ccc(C)cc3)C[C@]12O`, with -6.88% (inactive); and `CCCCOCC1CN(CCCC)S(=O)(=O)c2c(Oc3ccc(F)cc3)cccc2O1` (configuration not stated), with -5.54% (inactive). In the case of `C[C@@H]1Cn2cnc(C(=O)Nc3ccc(CNC(=O)OC(C)(C)C)cc3)c2C(=O)N1`, the activation was -0.752% (inactive).

As to `Cc1cc(C(=O)COc2ccccc2Cl)c(C)n1C1CC1`, the activation was -1.86% (inactive). As for `CCN(CC)CCN(C)C(c1ccnc2ccccc12)c1nnnn1-c1ccc2c(c1)OCCO2` (configuration not stated), the activation was -2.38% (inactive). In the case of `COc1ccc(Cn2c(=O)oc3ccccc32)cc1`, the activation is 8.74% (inactive). In the case of `CC(=O)C1=C(C)N(Cc2ccccc2)C(=S)NC1c1cccc(Br)c1` (configuration not stated), the activation was -4.75% (inactive). Turning to `O=C(Nc1nnc(-c2ccccc2F)s1)c1ccccc1F`, the activation is 32.6% (active). On to `c1cc(-c2ccc3[nH]ccc3c2)n2ccnc2c1`, for which the activation is 3.12% (inactive). With `O=C(NCc1ccc(F)cc1)c1cc(C2CCCCN2C(=O)c2ccccn2)on1` (configuration not stated), the activation was -0.749% (inactive). As for `Cc1ccc(Cl)cc1NC(=O)c1ccccn1`, the activation was -3.27% (inactive). Regarding `Cc1nc(NC(=O)C(C)(C)C)sc1[N+](=O)[O-]`, the activation is -2.63% (inactive). As to `COC(=O)c1sccc1NN1C(=O)c2ccccc2C1=O`, the activation was 40.2% (active).

For the compound `Cc1ccc(C(=O)N/C(=C/c2cccs2)C(=O)NCC2CCCO2)cc1` (configuration not stated), the activation was -12.8% (inactive). Then `Cn1c(=NC(=O)C2CC2)sc2cc(F)cc(F)c21`, with 7.6% (inactive); and `Oc1cccc(/C=N/Nc2ccc(Cl)nn2)c1O`, with 125% (active). Then `COC(=O)C(C(=O)OC)c1ccccc1NS(=O)(=O)c1cccc2ccccc12`, with -4.59% (inactive); and `C[C@H](O)[C@@H]1CN2CCc3ccc(-c4ccc5c(c4)OCO5)cc3[C@@H]2C[C@@H]1N(C)C(=O)C1CCCCC1`, with 23.5% (inactive); and `CO[C@@H]1CN(C)C(=O)c2cc(NC(=O)Nc3cc(F)ccc3F)ccc2OC[C@H](C)N(C(=O)c2ccccn2)C[C@@H]1C`, with -7.29% (inactive). Take `CCC(=O)Nc1ccc2nn(-c3ccc(F)cc3)nc2c1`: the activation was 51% (active).

In the case of `Cc1[nH]nc2c1C(c1ccc(Br)cc1)NC2=O` (configuration not stated), the activation is 1.31% (inactive).

For the compound `Brc1ccc2nc(N3CCCC3)sc2c1`, the activation was 43.7% (active).

As to `COC(=O)[C@H](CC(C)C)NC(=O)N1CCCCC1C` (some centres not stated), the activation was 39.6% (active). As to `COc1ccc(C2/C(=C(/O)c3ccccc3)C(=O)C(=O)N2C)c(OC)c1` (configuration not stated), the activation is 0.335% (inactive). Regarding `CN(C)C(=O)c1ccc(NC(=O)COC(=O)c2cc3c(s2)CCCCC3)cc1`, the activation is 0.414% (inactive).

The record behind these values is PubChem BioAssay AID743398 (Broad Institute, 2014).
